High-throughput results deposited in PubChem by National Center for Advancing Translational Sciences (NCATS).
In the library only some 6.2% were active in any assay of this set; here they are far more common.
HCMV antiviral: human cytomegalovirus inhibition | AID 1259415 | activity change, negative = inhibition, % at 57.5 µM | actives 4.5% (n = 410,000) | HFF cells, HCMV-luciferase reporter, 72 h; active compounds read low; in the data active means activity change below about -60%; inconclusive means no clear call, values can overlap the other calls; inactive means above about -39%
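Inhibition of viral replication was scored as loss of reporter luminescence in HFFs infected with HCMV-luciferase (MOI 1 PFU/cell) for 72 h; compounds tested at 2 doses, normalized to buffer and Salinomycin controls.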
Lassa entry inh: blocks Lassa virus binding to or entry into cells; Lassa virus pseudotype entry inhibition, cell reporter; Potency, µM (top dose mostly 37.9 µM), for inactives: at the highest dose activity change, negative = inhibition, hits mostly inhibitors; actives 1.2% (n = 300,000); calls by dose curve; tested in HEK293 cells; further: potency means the concentration at half of the fitted maximal effect; nearly all actives have a fitted effect of over 50% in size
Marburg entry inh: inhibitors of Marburg virus binding or cell entry; Marburg virus pseudotyped entry inhibition, cell reporter; Potency, µM (highest dose often 37.8 µM), for inactives: at the highest dose activity change, negative = inhibition, usual class: inhibitors; actives 1.8% (n = 300,000); AID 540276; calls by dose curve; tested in HEK293 cells; further: potency means the concentration at half of the fitted maximal effect
FMDV antiviral: blocks foot and mouth disease virus | AID 1159524 | FMDV antiviral cell-based qHTS | Potency, µM (highest dose often 57.9 µM), without a hit: at the top dose activity change, negative = inhibition, usual class: inhibitors | actives 1.2% (n = 410,000); calls by dose curve; tested in HEK293T cells; further: read-out not given here; potency means the concentration at half of the fitted maximal effect; nearly all actives have a fitted effect of over 45% in size
An asterisk follows results filed as active; ? = inconclusive; / = not tested or not shown; + = active, no number; [ ] = remark or other dose. On the % scale 0 is the no-effect control and ±100 the full control effect.

SMILES	HCMV antiviral	Lassa entry inh	Marburg entry inh	FMDV antiviral
CCOC(=O)Cc1csc(SC(C)C(=O)NCC(=O)Nc2ccc(F)c(F)c2F)n1 (configuration not stated)	-1	11%	20%	40%
C[C@@H](C(=O)NNC(=O)c1ccc(Cl)cc1)N1C(=O)C2CC=CCC2C1=O (some centres not stated)	31	21%[46.1 µM]	10%[46.1 µM]	8%
CCSc1oc(-c2cccs2)nc1S(=O)(=O)c1ccccc1	-22	/	/	-1%
Cc1ccc(S(=O)(=O)NCc2ccncc2)cc1C(=O)NCC(C)C	-5	-2%	-29%	-2%
COc1ccc(-n2c(=O)c3sc4ccccc4c3n(CC(=O)NCc3ccccc3)c2=O)cc1	-105*	-5%[46.1 µM]	-2%[46.1 µM]	-15%
CCN(c1ccccc1)S(=O)(=O)c1ccc(OC)c(NC(=O)CNCCc2ccccc2)c1	-33	?	?	-22%
CN(C)C=NC(=O)c1cc(C(=O)c2ccc(F)cc2)c[nH]1	-6	-6%	-4%[46.1 µM]	20%
CSc1ccc(OC2(C)CCN(Cc3cc4ccccc4o3)C2)cc1 (configuration not stated)	-11	/	/	-14%
CCOc1ccc(N2C(=O)c3n[nH]c(-c4cccs4)c3C2c2cccc(F)c2)cc1 (configuration not stated)	-18	?	?	?
CCOC(=O)c1c(C)c(-c2ccccc2)n(CC(=O)Nc2cc(C)cc(C)c2)c1C	-97*	/	21%[46.1 µM]	-18%
O=C(c1ccc(F)cc1)N1CCc2c([nH]c3ccccc23)C1c1ccc(Cl)cc1 (configuration not stated)	-66*	?	/	-21%
Cc1ccc(Nc2cc(C)nc3ccccc23)c(C)c1	?	-9%	10µM*	?
Cc1nn(C)cc1C(C)NC(=O)c1cc(COc2cccc3cnccc23)on1 (configuration not stated)	?	-26%	?	20µM*
COCCn1c(C)cc(C2=NNC(=Nc3ccccc3F)SC2)c1C	-73*	2µM*	?	?
CC(C)COc1ccc(-c2nnc(-c3ccco3)o2)cc1	64	7.3µM*	?	-35%
O=C(COC(=O)c1ccc([N+](=O)[O-])o1)NCc1ccc2c(c1)OCO2	-83*	/	/	-4%
COc1ccc(CC(=O)Nc2ccc(S(=O)(=O)NC(C)C)cc2)cc1	-29	-7%	-4%	-5%
CN(C)c1ccc(CC(=O)N2CCCCC2c2cc(C(=O)Nc3ccccc3Cl)no2)cc1 (configuration not stated)	-37	/	/	35µM*
Nc1nc2c(ncn2COC(CO)CO)c(=O)[nH]1	-81*	-29%	?	-21%
Clc1cccc(NCc2ccccc2)n1	-31	/	/	4%
Cc1nnnn1/C(=C\c1ccccc1)C(=O)OCC(=O)NC(C)(C)C	-14	-19%	6.3µM*	18µM*
Cc1ccc(OCC(=O)N2CCN(c3nnc(-c4ccccc4)c4ccccc34)CC2)cc1	-83*	?	?	?
CC(C)NC(=S)NC(=O)/C=C/c1cccc2ccccc12	-29	9%	38%	-23%
Cc1cc(C(=O)COc2cccnc2[N+](=O)[O-])c(C)n1Cc1cccs1	15	?	?	7.9µM*
O=C(CSc1ccc(Cl)cc1)Nc1ccc(N2CCN(C(=O)c3ccco3)CC2)cc1	2	-22%	?	20µM*
SMILES	HCMV antiviral	Lassa entry inh	Marburg entry inh	FMDV antiviral
O=C(CN(Cc1ccc(F)cc1)C(=O)c1csnn1)NCc1ccc2c(c1)OCO2	-11	/	-17%[46.1 µM]	1%
CNc1nc(OC)nc(N(C#N)CN2C(=O)c3ccccc3S2(=O)=O)n1	-25	1%	?	?
COc1ccc(CNS(=O)(=O)NCc2ccc(OC)c(OC)c2)cc1	?	-13%[46.1 µM]	-29%[46.1 µM]	-27%
Cc1ccc2cc(C#N)c(N3CCCN(C(=S)NCCCN(C)C)CC3)nc2c1	-5	?	7.1µM*	-15%
Cc1ccc(NC(=S)NC2CCN(Cc3ccccc3)CC2)cc1	?	3%	-16%	-24%
COc1ccc(F)cc1-c1cc(C(=O)N2CCc3ccccc3C2)[nH]n1	9	/	/	9%
COCC1CCN(C(=O)c2cc(COc3ccc(F)cc3Cl)on2)C1 (configuration not stated)	4	/	/	51%
Cc1cc(Nc2ccc3c(c2)OCCO3)c2cc(Cl)ccc2n1	-93*	9%	-26%	40µM*
O=C(N/N=C/c1cccc2nccnc12)c1ccccc1O	10	/	/	2%
C/C(=N\NC(=S)NC(C)C)c1ccccc1OC(F)F	-114*	?	-8%[46.1 µM]	-11%
CC(C)Oc1cccc(C(=O)N/N=C/c2ccoc2)c1	-20	?	0%[46.1 µM]	25%
Clc1ccc(Nc2nc(-c3ccncc3)cs2)cc1	7	15%	7.9µM*	12%
CCNC(=O)CC1C(=O)N(C)C(=S)N1NC(=O)c1ccc(Cl)cc1 (configuration not stated)	-19	-8%	4%	-3%
O=C(O)Cc1c(C(=O)O)nnn1-c1ccc(Cl)cc1Cl	-66*	/	/	-2%
CCOC(=O)N1CCC(NC(=O)C2CCN(C(=O)c3cc4oc(C)cc4n3Cc3c(F)cccc3Cl)CC2)CC1	-2	/	/	-8%
Cc1nn(Cc2ccccc2)c(Cl)c1C(=O)OC(C)C(=O)Nc1ccc(F)cc1Cl (configuration not stated)	-65*	3.2µM*	13µM*	0%
CCCCCc1cc(=O)oc2c(C(CCN3CCCCC3)c3ccc4c(c3)OCO4)c(OC)cc(OC)c12 (configuration not stated)	-80*	/	/	-21%
Cc1ccc(/C=C/c2nnc(-c3cccs3)o2)cc1	16	10µM*	12µM*	/
CN1C(=O)Cc2cc(S(=O)(=O)CCC(=O)Nc3ccc(Cl)c(C(F)(F)F)c3)ccc21	?	3%[46.1 µM]	/	-14%
COC(=O)[C@@]1(Cc2ccc(OC)cc2)[C@@H]2C(=CC(=O)[C@H]2CC(=O)C(=O)N2CCCC2)CN1C(=O)c1ccccc1	/	?	?	16µM*
Cc1ccccc1C(=O)N1CCN(c2ccc(NC(=O)CSc3ccc(Cl)cc3)cc2)CC1	-71*	?	11µM*	?
O=C(CCNC(=O)C1CCN(S(=O)(=O)c2ccccc2)CC1)NCc1ccc(Cl)cc1Cl	-75*	/	/	?
COc1cc(N)c(Cl)cc1C(=O)N[C@H]1CCN(CCCOc2ccc(F)cc2)C[C@H]1OC	-94*	/	/	?
Cc1cc(C(C)(C)C)oc1C(=O)N(CC(=O)NC1CCCC1)c1ccc(F)cc1	-38	?	-26%	/
CCC(=NCc1ccco1)c1c(O)n(-c2ccc(C)cc2)c(=O)[nH]c1=O	-9	0.58µM*	?	-17%
C=CCn1c(C)cc(C(=O)CN2C(=O)c3ccccc3S2(=O)=O)c1C	/	?	?	40µM*
COc1ccc(OCc2cccc(C(=O)Nc3cc(C)on3)c2)cc1	113	?	5.8µM*	-67%
CC1=Nc2ccccc2/C1=C/c1c(O)n(C)c(=O)[nH]c1=O	53	6%	?	32µM*
N#CCCn1cc(/C=N/NC(N)=S)c(-c2ccc(Br)cc2)n1	-70*	-2%[46.1 µM]	?	-14%
Cc1ccc(NC(=O)CN(C)C(C)C(=O)Nc2ccc(S(=O)(=O)N3CCCC3)cc2)cc1 (configuration not stated)	-1	5%	-4%	-2%
